The record followed here is PubChem BioAssay AID588850 (Sanford-Burnham Center for Chemical Genomics, 2011).

In all, about 360,000 compounds went through this assay and about 3,100 (0.86%) were called active. This is one part of a sample in which actives are shown more often than they occur. Unmarked numbers belong to inactive results.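 Rule for the calls: active = at least 50% inhibition at 5 µM, scaled per plate between neutral and stimulator controls; inactive = the rest.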

This test can be described thus: NF-kB reporter blockers in CF airway cells – cell-based, GFP fluorescence, uHTS, primary screen (AID 588850).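 Note: PAF is a Pseudomonas aeruginosa culture filtrate used as stimulus; plate controls were PAF-stimulated DMSO wells for no effect and unstimulated DMSO wells for full effect.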 As to conditions: KKLEB NF-kB-GFP reporter, PAF-induced, GFP fluorescence overnight; at 5 µM; stronger effect = higher value.
On to `Cc1ccc(C(=O)N2CCN(S(=O)(=O)N3CCOCC3)CC2)cc1`, for which the inhibition is 15.9%. As for `CC1(C)CCSC(/C=C/c2ccccc2)=N1`, the inhibition was 55.9% (active). Regarding `NS(=O)(=O)c1ccc(N=Cc2ccc(Br)s2)cc1`, the inhibition is 2.4%. `O=C(/C=C/Sc1ncn[nH]1)c1ccc(Cl)cc1`: the inhibition was 42.7%. Turning to `O=C(CCc1ccccc1Cl)Nc1ccc(S(=O)(=O)Nc2nccs2)cc1`, the inhibition is 8.7%. With `CC(=O)Nc1c2c(nn1-c1cccc(C)c1)CSC2` the figure was 3.9%; with `COC(=O)c1ccc(NC(=O)c2ccccc2NS(=O)(=O)c2ccccc2)cc1`, 59.8% (active). With `CC(C)OC(=O)c1ccc(NCc2cc(O)ccc2O)cc1Cl`, the inhibition was 86.3% (active). For the molecule `CCN(CC)S(=O)(=O)c1ccc(N2CCCC2)c(NC(=O)c2ccc([N+](=O)[O-])o2)c1`, the inhibition was 10.6%. For `Cc1ccc(CCC(=O)Nc2ncc(Cc3cc(Cl)ccc3Cl)s2)o1`, the inhibition is 64% (active).

For the molecule `CN1OC[C@@H]2CN(C(=O)c3ccc(-c4ccccc4)cc3)[C@H](c3ccc(-c4cccc(F)c4)cc3)C[C@@H]21`, the inhibition was -13%. Turning to `Cc1cc2nc(-c3ccco3)c(Cc3cccc(F)c3)n2c(C)c1Br`, the inhibition is 62.5% (active).

As for `CC(=O)N1CCN(CC(=O)Nc2ccc(SC(F)F)cc2)CC1`, the inhibition is 5.2%.

As to `Cc1ccsc1C(=O)NC1CCCCC1C` (configuration not stated), the inhibition was 6.2%. With `CC(C)C(C)(C#N)NC(=O)CSc1nc2scc(-c3ccccc3)c2c(=O)[nH]1` (configuration not stated), the inhibition was 9%. As for `O=C(Nc1ncc([N+](=O)[O-])s1)C1COc2ccccc2O1` (configuration not stated), the figure is 60.8% (active). With `CC(=O)c1ccccc1NC(=O)COC(=O)C1COc2ccccc2O1` (configuration not stated) the figure was -8.8%; with `COc1cccc(-c2nn(-c3ccccc3)cc2/C=C(\C#N)C(=O)NCCCn2ccnc2)c1`, -21.2%; with `COc1ccc(CC(=O)c2ccc(O)cc2O)cc1OC`, -7.8%. In the case of `COc1ccccc1N1CCN(C(=O)c2ccc(NC3=NC4CS(=O)(=O)CC4S3)cc2)CC1` (configuration not stated), the inhibition is -7.3%. Consider `COc1ccc(Cl)cc1NS(=O)(=O)c1cccc(C(=O)NCC2CCCO2)c1` (configuration not stated), for which the inhibition is -16.2%. `O=C(Nc1ccccc1)c1ccccc1Br`: the inhibition was -3.5%. In the case of `CCOC(=O)C1=CC[C@@H](c2ccccc2)N(S(=O)(=O)c2ccc(C)cc2)[C@H]1c1ccc(CC)cc1`, the inhibition was 11.8%. For the molecule `CCN1CCC2(CCN(Cc3cn[nH]c3-c3ccc(OC)c(F)c3)C2)C1` (configuration not stated), the inhibition was 11%. With `Cc1cccc(N(C(=O)Cc2cccs2)C(C(=O)NCc2ccco2)c2ccncc2)c1` (configuration not stated) the figure was -3.5%. For `CCn1ncc(Br)c1C(=O)Nc1cc(C)ccc1F`, the inhibition was 4.3%. Take `O=C1/C(=C\c2ccc([N+](=O)[O-])cc2)CS(=O)(=O)C/C1=C/c1ccc([N+](=O)[O-])cc1`: the inhibition was 98.2% (active). Take `Cc1ccc(C2=CSC3=NS(=O)(=O)CCN23)cc1C`: the inhibition was 6.1%.

Regarding `Cc1cc(OC(=O)c2ccccc2Cl)ccc1N1C(=O)CCC1=O`, the inhibition is -7.9%. Take `CCOCCCNC(=O)c1ccc(CS(=O)(=O)c2cccc(C(F)(F)F)c2)o1`: the inhibition was -2.1%. With `CCCCn1c(N)c(N(CC(C)C)C(=O)c2ccc(-n3c(C)ccc3C)cc2)c(=O)[nH]c1=O` the figure was 14.1%; with `CC(C)Cc1nn2c(=O)cc(O)nc2s1`, -9.2%. Regarding `O=[N+]([O-])c1cc(S(=O)(=O)Nc2cccc(Cl)c2)ccc1N=Nc1c(O)[nH]c2ccccc12`, the inhibition was 80% (active).

For the molecule `Cc1nn(C(C)C(=O)N2CCOCC2)c(=O)c2nn(-c3ccccc3)c(C)c12` (configuration not stated), the inhibition is 1.5%. `Nc1nonc1-n1nnc(C(=O)N/N=C/c2ccc(Cl)cc2)c1-c1ccc2c(c1)OCO2`: the inhibition was 52.5% (active). Turning to `CC(C)n1cnc2c(Nc3cccc(Cl)c3)nc(N(CCO)CCCO)nc21`, the inhibition is 72.6% (active).

Take `O=C(Nc1ccc2oc(-c3ccc4ccccc4c3)nc2c1)c1cccs1`: the inhibition is 51.3% (active). Take `O=C(COc1ccc(S(=O)(=O)N2CCOCC2)cc1Cl)N1CCOCC1`: the inhibition was 1.5%. Consider `Cc1ccc(Cc2c(-c3ccccc3)nc3ccc(Cl)cn23)cc1`, for which the inhibition is 20.8%. `CCN(Cc1ccccc1)C(=O)CCS(=O)(=O)c1ccc2c(c1)oc(=O)n2C`: the inhibition is -2.4%. On to `CC(=O)Nc1ccc(S(=O)(=O)NCC2CCC(C(=O)NCCc3ccccc3)CC2)cc1` (configuration not stated), for which the inhibition is 8.9%. For `O=C(Nc1ccc2oc(-c3ccccc3F)nc2c1)c1ccco1`, the inhibition is -15%. As to `Cc1ccc(-c2nn(-c3ccccc3)cc2/C=C2\SC(=S)N(CCCCCC(=O)O)C2=O)o1`, the inhibition was 53.8% (active). On to `O=c1c2c(ncn1Cc1ccccc1)nc1n2CCC1`, for which the inhibition is 1.3%. As for `Cc1ccc(C)c(NC(CC(=O)c2ccccc2)C(=O)OCC(=O)c2cccs2)c1` (configuration not stated), the figure is -4.5%. As to `C[C@H]1Cn2cnc(C(=O)N[C@H](C)c3ccccc3)c2C(=O)N1`, the inhibition is -3.8%. On to `CN1CCN(c2cc(=O)n(-c3ccc(Cl)cc3)c(=O)[nH]2)CC1`, for which the inhibition was 16.6%. As for `CC(=O)N1c2ccc(S(=O)(=O)NCCC(=O)N(C)C3CCCCC3)cc2CC1C` (configuration not stated), the inhibition was 3.2%. Take `COc1ccccc1C(=O)Nc1nc2nc(-c3ccccc3)cc(=O)n2[nH]1`: the inhibition was -8%. As for `Nc1nonc1-n1nnc(C(=O)N/N=C/C2CCCCC2)c1-c1ccccc1`, the inhibition was 3.7%. As for `CCC(C(=O)NCc1cccnc1)n1nc(C)c2sc3ccccc3c2c1=O` (configuration not stated), the figure is 9.9%. On to `CCCN(c1ccc(C(C)C)cc1)S(=O)(=O)c1c(C)[nH]c(=O)[nH]c1=O`, for which the inhibition was -4.9%. Consider `COC(=O)C1=C(C)N(C)C(=O)NC1c1ccc([N+](=O)[O-])o1` (configuration not stated), for which the inhibition was 1.5%. With `CCOC(=O)/C(=C\c1ccc([N+](=O)[O-])cc1)C(=O)c1cc(C(C)=O)c(Nc2ccccc2)s1`, the inhibition was 18.8%. With `Cc1nn2c(c1-c1ccccc1)N=C(c1ccco1)CC2c1ccccc1` (configuration not stated) the figure was -5.8%; with `CNC[C@H]1Oc2c(NC(=O)C3CCCCC3)cccc2C(=O)N([C@H](C)CO)C[C@@H]1C`, 12.4%. For `CN(C)CCN1CCN(c2cc(-c3cccc(Cl)c3)nc3ccnn23)CC1`, the inhibition is 7.8%. With `NC(=S)c1ccc(C(N)=S)o1` the figure was 14.6%. With `Cc1onc(NC(=O)c2ccc([N+](=O)[O-])o2)c1Br`, the inhibition was 27.3%. In the case of `OCCNCCOc1ccc(Cl)c(Cl)c1`, the inhibition was -8.5%. In the case of `CC1(C(=O)Nc2cccc3c2CCCC3)CCN1C(=O)CCc1ccc(Cl)cc1Cl` (configuration not stated), the inhibition was -16%. Consider `Cc1ccc(S(=O)(=O)NNC(=O)/C=C/c2cccc(F)c2)cc1`, for which the inhibition was -21.5%. On to `O=C(Cn1c(NCCO)nc2ccccc21)c1ccc(Cl)cc1Cl`, for which the inhibition is 1.6%. Consider `CC(C)C[C@H]1CNC(=S)N1C[C@H]1CCCN1C[C@H](Cc1ccc(O)cc1)N1C[C@H](Cc2ccc(O)cc2)N(CC2CCCCC2)C1=S`, for which the inhibition is 65.6% (active). As for `COc1ccccc1CC(NC(C)=O)C(=O)NC1CCN(C(=O)Nc2ccccc2Cl)CC1` (configuration not stated), the inhibition is 2.1%.

Turning to `CCC(=O)N(Cc1cc2ccccc2[nH]c1=O)c1ccc(OC)cc1`, the inhibition is -0.6%. `COc1cccc(C(O)c2nc(-c3ccc(C)c(C)c3)cs2)c1` (configuration not stated): the inhibition was 17.1%. Turning to `Cn1cnnc1SCC(=O)Nc1ccc(N2CCOCC2)cc1`, the inhibition was -8.2%.

`Cn1c(=O)c2c(ncn2CC(=O)N/N=C/c2cn[nH]c2-c2ccc(F)cc2)n(C)c1=O`: the inhibition is -32.9%. On to `CN1CCN(c2ccc(NC(=O)c3cc(Cl)c4c(c3)OCCO4)cc2)CC1`, for which the inhibition is -18.8%.

Consider `CC(=O)c1cccc(-c2cnc3c(NC=O)cc(-c4ccc(N5CCN(C)CC5)cc4)cn23)c1`, for which the inhibition is 22.9%. Turning to `COc1ccc(NC(=O)CSCc2ccc([N+](=O)[O-])cc2)cc1OC`, the inhibition is 2.8%. With `CC(C)(C)C(=O)CCN1C(=O)C2(OCCO2)c2ccccc21` the figure was -2.6%; with `COC(=O)C1=C(C)NC2=C(C(=O)c3ccccc32)C1c1ccc(-c2ccc(C(=O)O)cc2)o1` (configuration not stated), 76.6% (active). As to `CCCOc1ccc(-c2c(C(=O)N/N=C/c3ccco3)nnn2-c2nonc2N)cc1`, the inhibition was -21.8%.

For `CC(=O)Oc1c(C(=O)c2nnc(C)o2)c(=O)n(Cc2ccccc2)c2ccccc12`, the inhibition is 50.9% (active). With `COc1ccccc1CN(C)c1nnnn1-c1ccccc1` the figure was -3.9%; with `CN1CCc2c(sc3c2c(NCc2ccco2)nc2nnnn23)C1`, -14.3%.

For `O=C(c1cnn(-c2ccc(Cl)cc2)c1)c1ccccc1O`, the inhibition is -14.6%. For the molecule `COCCCNC(=S)N1CCN(c2nc(-c3cccc(OC)c3)cs2)CC1`, the inhibition is -8.2%. Consider `CC1(C)O[C@@H]2[C@H](O1)[C@@H](CO)O[C@H]2n1c(N2CCCCC2)nc2c(N)ncnc21`, for which the inhibition is 7.1%. For the molecule `c1nnc2c3c4c(sc3ncn12)CCC4`, the inhibition is 59% (active). As for `OC[C@@H]1CN(C2CCCC2)C[C@H](n2cnc3c(NC4CCC4)ncnc32)O1`, the inhibition is 6.2%. With `NS(=O)(=O)c1cc2c(cc1Cl)NC(C(Cl)Cl)NS2(=O)=O` (configuration not stated) the figure was 22%.

In the case of `CC(=O)N1CCC(C(=O)OCc2ccc(Cl)cc2)(c2ccccc2)CC1`, the inhibition is -6.8%. With `O=c1[nH]c2ccccc2n1C1CCN(CCOc2ccccc2)CC1`, the inhibition is -0.9%. With `Cc1ccnc(NS(=O)(=O)c2ccc(NC(=O)c3oc4ccc(F)cc4c3C)cc2)n1` the figure was 8.7%; with `CC1CCc2c(c3ccccc3[nH]c2=O)O1` (configuration not stated), 0.4%; with `Cc1ccccc1N1C(=O)C(Oc2ccc(Cl)cc2)C1CNCC1CCCO1` (configuration not stated), -17.5%. With `O=C(c1ccc(Cl)c([N+](=O)[O-])c1)N1CCN(c2ccccc2)CC1` the figure was -1.9%. In the case of `Cc1ccc(/C=N/NC(=O)COc2ccccc2-c2ccccc2)cc1`, the inhibition was 51.1% (active). Take `Cc1cccc(NC(=O)CSc2nnc(CCCCCNC(=O)OC(C)(C)C)o2)c1C`: the inhibition was -6.7%. On to `O=C(Nc1ccc(Cl)cc1)c1csc([C@@H]2O[C@H](CO)[C@H](O)[C@H](O)[C@H]2O)n1`, for which the inhibition was 13%.

With `C=CCNC(=S)NNc1ncnc2sc3c(c12)CC(C)(C)OC3`, the inhibition was -2%. As for `O=C(NNC(=O)c1ccccc1O)c1ccccc1O`, the figure is 61.7% (active); as for `Cc1cc(NS(=O)(=O)c2ccccc2)no1`, -1.3%. Regarding `CC(C)CC1C(=O)N(Cc2cn(Cc3ccco3)nn2)CCS(=O)(=O)N1Cc1ccc(-c2ccc(Cl)c(Cl)c2)cc1` (configuration not stated), the inhibition is 66.8% (active).
